# Assay outcomes (PubChem BioAssay)
# MITF TRPM1 inh – reduces MITF-dependent TRPM1 promoter luciferase signal | 330,000 compounds, 0.83% hits | SK-MEL-5 TRPM1 promoter luciferase, 24 h | AID 488899 | inhibition, % at 12.5 µM;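 active means mean inhibition across replicates of 60% or more, whatever share of single replicates reaches that level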
# Glyco luc inh – N-linked glycosylation inhibition; reporter increase, % at 12.5 µM; AID 588692; 360,000 compounds, 0.23% hits; D54 ERlucT glycosylation luciferase reporter, 24 h; percent of 100 nM tunicamycin response;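 active means mean luciferase reporter signal, scaled so untreated is 0 and the glycosylation-blocking control 100, at or above a set limit in every replicate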;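 further: luciferase carries N-glycosylation sites so blocking glycosylation raises the light; 0% = median of neutral control wells and 100% = median of 100 nM tunicamycin wells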
# MITF TRPM1 HTS – increases MITF-driven TRPM1 promoter luciferase signal. SK-MEL-5 TRPM1-promoter luciferase, 24 h; % of positive control, neutral wells = 0. activation, % at 12.5 µM. 300,000 compounds, 0.75% hits. AID 588334;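 active means mean activation of at least 80% with every replicate also reaching 80%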;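 further: 0% = neutral control wells and 100% = parthenolide positive control wells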
# NSD2 inh – NSD2 (human) methyltransferase inhibition; 310,000 compounds, 0.54% hits; inhibition, % at 12.5 µM; NSD2 peptide methylation, AlphaScreen, 120 min; in the data active means inhibition above about 50%
# Target sequence (O96028 whole entry, looked up): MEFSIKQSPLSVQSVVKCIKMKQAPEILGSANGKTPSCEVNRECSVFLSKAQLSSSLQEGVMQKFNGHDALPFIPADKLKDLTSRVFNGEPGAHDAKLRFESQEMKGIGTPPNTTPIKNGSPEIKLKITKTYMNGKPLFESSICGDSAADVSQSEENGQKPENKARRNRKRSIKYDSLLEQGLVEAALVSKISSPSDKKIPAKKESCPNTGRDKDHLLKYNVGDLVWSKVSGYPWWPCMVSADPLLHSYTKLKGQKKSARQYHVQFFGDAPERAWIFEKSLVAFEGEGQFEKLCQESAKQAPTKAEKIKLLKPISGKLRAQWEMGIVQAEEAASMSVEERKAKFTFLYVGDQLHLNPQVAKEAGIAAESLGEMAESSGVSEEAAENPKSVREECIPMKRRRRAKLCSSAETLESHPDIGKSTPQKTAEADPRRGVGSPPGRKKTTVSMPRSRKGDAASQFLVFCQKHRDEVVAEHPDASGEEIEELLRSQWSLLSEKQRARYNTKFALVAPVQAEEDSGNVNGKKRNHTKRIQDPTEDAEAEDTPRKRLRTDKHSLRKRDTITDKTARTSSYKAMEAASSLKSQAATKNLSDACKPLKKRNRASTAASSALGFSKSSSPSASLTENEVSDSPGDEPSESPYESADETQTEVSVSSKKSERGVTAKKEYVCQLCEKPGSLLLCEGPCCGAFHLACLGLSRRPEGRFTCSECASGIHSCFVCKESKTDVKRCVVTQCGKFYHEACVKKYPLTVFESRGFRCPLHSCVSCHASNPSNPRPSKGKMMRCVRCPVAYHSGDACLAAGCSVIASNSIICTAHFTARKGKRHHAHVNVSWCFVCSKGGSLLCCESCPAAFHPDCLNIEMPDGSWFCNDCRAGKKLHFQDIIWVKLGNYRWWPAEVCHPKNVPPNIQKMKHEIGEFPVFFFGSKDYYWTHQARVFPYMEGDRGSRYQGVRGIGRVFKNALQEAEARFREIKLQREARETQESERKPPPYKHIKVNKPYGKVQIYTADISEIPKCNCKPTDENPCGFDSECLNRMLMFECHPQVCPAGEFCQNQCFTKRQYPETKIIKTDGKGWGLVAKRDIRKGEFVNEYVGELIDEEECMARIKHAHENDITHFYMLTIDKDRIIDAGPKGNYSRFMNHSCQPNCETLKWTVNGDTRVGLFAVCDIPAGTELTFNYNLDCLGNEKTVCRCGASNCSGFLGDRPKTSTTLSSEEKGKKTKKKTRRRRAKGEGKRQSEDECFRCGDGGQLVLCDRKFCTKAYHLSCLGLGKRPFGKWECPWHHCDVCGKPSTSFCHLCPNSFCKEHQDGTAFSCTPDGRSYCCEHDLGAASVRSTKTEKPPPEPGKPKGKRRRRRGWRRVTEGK
# Wnt bcat act – Wnt/beta-catenin pathway activation; Wnt/beta-catenin reporter cell assay, activator, plate reader; 300,000 compounds, 1.2% hits; activation, % at 9.35 µM; in the data active means activation above about 30%, passing the limit was not always enough;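 further: 0% = neutral control wells and 100% = positive control wells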
# PfHsp90 set2 – reduces growth (ATP signal) of yeast expressing P. falciparum Hsp90; inhibition, % at 9.4 µM; S. cerevisiae expressing PfHsp90, BacTiter-Glo ATP, 48 h; yeast lacking PDR1 and PDR3 efflux regulators; 310,000 compounds, 0.32% hits;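 active means every replicate shows inhibition above about 80%, whatever the replicate mean, limit read from the data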;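 further: 0% = DMSO neutral controls and 100% = 20 µM radicicol positive controls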
# Starred values were filed as active, the others as inactive; ? = inconclusive; / = no result given. An excerpt weighted towards active compounds, which were near 2.9% of everything screened.
SMILES,MITF TRPM1 inh,Glyco luc inh,MITF TRPM1 HTS,NSD2 inh,Wnt bcat act,PfHsp90 set2
O=C(NCc1ccc2c(c1)OCO2)Nc1cccc(Cl)c1,-77,0,80*,-1,11,-7
COc1ccc(/C=C2/SC(=O)N(CCNC(=O)C3CC(=O)N(Cc4ccccc4)C3)C2=O)cc1 (stereo not given),/,-1,/,0,/,/
CCCC(=O)NC(c1ccc(N(C)C)cc1)c1ccc2cccnc2c1O (stereo not given),73*,-11,-72,7,2,1
CN(C)c1ccc(C(=O)OCc2ccccc2)cc1,-63,-10,60,-3,/,0
CN1C(=O)C(=O)N2C(=C[C@]3(c4c[nH]c5ccccc45)c4ccccc4N[C@H]23)C1=O,/,/,/,1,/,/
COc1cc(OC)cc(-c2nc3cc(C)ccc3o2)c1,-53,-7,52,-1,57*,/
c1ccc(SCc2nc(-c3ccncc3)no2)cc1,-95,-4,91*,-1,26,/
O=C(Oc1cccc(/C=N/NC(=O)c2ccccn2)c1)c1ccc([N+](=O)[O-])cc1,-34,-11,38,0,34*,-3
Cc1c(Cl)cccc1N(CC(=O)NC(C)c1ccccc1)S(C)(=O)=O (stereo not given),-15,0,12,-2,1,6
CN(C)CCNc1nc2sc3c(c2c(=O)n1CCc1ccccc1)CCCCC3,90*,8,/,12,-3,-5
CCC(=O)NC1=C(Nc2ccc(N)cc2)C(=O)c2ccccc2C1=O,-14,-5,13,13,34*,-7
O=C(OCC(F)(F)F)c1cccc(COc2ccc3ccccc3c2)c1,91*,-9,-91,/,/,/
C=CCC1CCCC(=O)N2CCCC12 (stereo not given),6,1,-5,/,13,-28
O=C(Nc1ccc(N2C(=O)CC3(CCCCC3)C2=O)c(Cl)c1)c1ccccn1,/,/,/,0,/,/
CC(C)Sc1ccc(C(=O)Nc2ccc(F)cc2F)cn1,-83,-3,?,-6,49*,2
O=C1CSc2ccc(S(=O)(=O)NCc3ccccc3Cl)cc2N1,0,2,10,1,-2,-30
Oc1ccc(-c2nc3ccccc3s2)cc1,-44,-13,46,/,47*,5
O=C(c1cc(-c2cccc(O)c2)on1)N1CCOCC1,/,-11,/,/,45*,-1
O=C(N[C@H](C(=O)N1CCC[C@H]1C(=O)NC1CCCC1)C1CCCCC1)C1CC1,/,/,/,/,-7,/
COc1ccc(C2=CC3=C(Br)C(=O)C(C)(OC(=O)C4CCCC4)C(=O)C3=CO2)cc1 (stereo not given),-13,1,7,/,/,110*
COc1ccccc1N1C(=O)C(Cl)=C(Nc2ccccc2O)C1=O,-5,1,7,5,6,-15
CCOC(=O)c1ccc(N=NN(C)C)cc1,-92,0,99*,-5,1,-6
c1ccc(-c2cnc(-c3ccccn3)nn2)cc1,-44,-14,49,/,46*,26
O=C(Nc1ccc(Br)cc1)Nc1ccccc1Cl,-71,-5,82*,-1,31*,-12
COc1ccc(C2CC(O)(c3ccccc3)Oc3cc(OC)c(OC)c(OC)c32)cc1 (stereo not given),-13,3,6,/,-1,13
SMILES,MITF TRPM1 inh,Glyco luc inh,MITF TRPM1 HTS,NSD2 inh,Wnt bcat act,PfHsp90 set2
O=C(Nc1ncccc1O)c1cc2ccccc2o1,-18,-14,16,5,55*,/
Cc1ccc(Nc2ncc3c(n2)CC(C)(C)CC3=O)cc1,-92,-4,91*,-3,-1,-14
Cc1ccc(N2C(=O)C3C4C=CC(CNC(=S)Nc5cccc(Cl)c5)(O4)C3C2=O)cc1 (stereo not given),8,0,-9,0,-4,105*
COc1cccc(-c2ncn(CCc3ccccc3OC)c2CC(C)C)c1,/,/,/,/,-15,/
O=C(COc1nsnc1N1CCOCC1)Nc1ccc(Br)cc1,6,0,-7,10,-3,-15
OC(C[n+]1ccccc1)c1ccccc1 (stereo not given),6,0,-4,-2,0,0
Fc1ccc(-c2cnc(-c3cccs3)o2)cc1,-51,-3,54,-3,34*,7
O=C(CCCN1CCC(C(=O)c2ccc(F)cc2)CC1)c1ccc(F)cc1,2,0,-1,0,1,0
COc1ccc(S(=O)(=O)N2CCCc3nc(-c4ccc(F)cc4)ccc32)cc1,/,/,/,/,-7,/
CC(=NNc1ccc2ccccc2n1)c1ccccn1,/,/,/,9,-18,/
Cc1ccc(N2C(=O)C3C4C=CC(CNC(=S)Nc5ccc(F)cc5)(O4)C3C2=O)cc1 (stereo not given),4,2,-5,0,-1,103*
O=S(=O)(O)c1ccc(O)c2cc(Nc3ccccc3)ccc12,6,-2,-6,/,-5,-19
COc1ccc(-c2ccc(SCC(=O)N3CC(=O)Nc4ccccc43)nn2)cc1,-76,3,34,2,7,-9
CC(=O)Nc1cc(C(=O)OC(C(=O)c2ccccc2)c2ccccc2)ccc1C (stereo not given),-3,0,/,0,-3,-161
CC1(C)Cc2c(sc(NC(=O)c3ccc4ncsc4c3)c2C(N)=O)C(C)(C)N1,78*,-7,-77,-4,-2,-6
CCOc1cccc2sc(N(CCCN(C)C)C(=O)c3ccc(S(=O)(=O)N(CC)Cc4ccccc4)cc3)nc12,57,-3,-57,7,-2,1
Cc1ccc(-n2nnnc2C(Cl)c2nnnn2-c2ccc(C)cc2)cc1,-6,-1,5,2,-1,110*
CCCC(=O)N1CCN(c2nc3ccccc3s2)CC1,-94,-8,96*,-2,0,17
COc1ccc(O)c(-c2cc(-c3cccc(Br)c3)n[nH]2)c1,-52,0,56,1,15,94*
Cc1nn(C(C)C)c(C)c1CN1CCC(C(=O)Nc2cccc(-c3cccc(F)c3)c2)CC1,61*,-9,-61,2,-3,-18
C[C@H](O)[C@@H]1C(=O)N2CCc3c([nH]c4c(-c5ccc6c(c5)OCO6)cccc34)[C@@H]2C[C@@H]1N(C)C(=O)NC1CCCCC1,/,/,/,/,-2,/
O=C(Nc1ccccc1)c1ccc(Nc2c([N+](=O)[O-])cc([N+](=O)[O-])c3ccccc23)cc1,27,-10,-27,1,/,18
O=C(Nc1ccccc1N1CCOCC1)c1ccc2ccccc2n1,-20,3,/,1,40*,/
CCOC(=O)c1ccc(N2Cc3ccccc3C2=NC(=O)c2cccs2)cc1,-109,-2,112*,-2,21,-3
